This is a sample that favours compounds with a hit; in the whole collection about 12% have one here.
Cycloheximide cs = counter-screen hit for Shiga toxin inhibitors, cycloheximide; cell reporter, cycloheximide protein synthesis inhibition counterscreen; max response, %; AID 2314; 300,000 tested, 12% active; in the data active = max response mostly above about 13%, no sharp cut-off; inactive = mostly below about 14%; note: read at 38.3 µM for the half of the compounds with a filed dose; 0% is about no effect
Shiga inhibitor = blocks Shiga toxin action in Vero cells; Vero cells, Shiga toxin protein synthesis inhibition reporter; 290,000 tested, 9.2% active; inhibition, % at 38.7 µM; in the data active = inhibition mostly above about 28%, no sharp cut-off; inactive = mostly below about 43%; note: 0% is about no effect
MARV entry inh = blocks Marburg virus binding to or entry into cells; Marburg virus pseudotyped entry inhibition, cell reporter; Potency, µM (titrated, usually from 37.8 µM), without a hit: at the highest dose activity change, negative = inhibition, actives largely listed as inhibitors; 300,000 tested, 1.8% active; AID 540276; calls by dose curve; tested in HEK293 cells; note: potency is the fitted concentration of half-maximal effect; % is set by controls: 0 for no effect and ±100 for the full control effect
Lassa entry inh = Lassa virus entry inhibition. Lassa virus pseudotype entry inhibition, cell reporter. Potency, µM (series often up to 37.9 µM), for inactives: at the top dose activity change, negative = inhibition, most hits filed as inhibitors. 300,000 tested, 1.2% active. AID 540256; calls by dose curve; tested in HEK293 cells; note: potency is the fitted concentration of half-maximal effect; % is set by controls: 0 for no effect and ±100 for the full control effect; nearly all actives have a fitted effect of over 50% in size
An asterisk follows results filed as active; ? = inconclusive; · = no result given; + = active, no number; [ ] = remark or other dose.

SMILES	Cycloheximide cs	Shiga inhibitor	MARV entry inh	Lassa entry inh
COC(=O)N1C(=O)[C@](c2ccsc2)(C(C)C)N1C(=O)OC	20*	14	·	·
CC(C)NC(=O)c1noc2cc([N+](=O)[O-])ccc12	12*	104*	1%	18%
O=C(Nc1ccc(Br)cc1)N1C[C@H]2C[C@@H](C1)c1cccc(=O)n1C2	-2	-8	·	·
NS(=O)(=O)c1cc(C(=O)N2CCNC(=O)C2)ccc1Cl	9	-9	8%[46.1 µM]	-3%
CCN(CC)CCCN1C(=O)C(=O)/C(=C(/O)c2ccc(Cl)cc2)C1c1ccccn1 (centres undefined)	10	-1	16%	0%
O=C(CSc1ccccn1)Nc1ccc2c(c1)C(=O)c1ccccc1C2=O	43*	20	6%	?
COc1ccc(C(=O)CSc2ncn[nH]2)cc1OC	2	14	2%	5%
COc1cc(Cl)cc(C2NC(=S)NC(c3ccccc3)=C2C(C)=O)c1OCC(=O)O (centres undefined)	-1	-5	22%[46.1 µM]	1%
Cc1ccc2nc(NC(=O)c3cccs3)sc2c1	25	80	3.2µM*	2.5µM*
COc1cccc(-c2cc(C(=O)Nc3cnn(Cc4ccc(Cl)cc4Cl)c3)no2)c1	·	·	-7%[46.1 µM]	?
CCC(C)NC(=O)Cn1c(=O)c2cccn2c2ccc(F)cc21 (centres undefined)	·	·	·	-2%[46.1 µM]
Cc1ccc(S(=O)(=O)N2CCN(C(=O)NCc3ccc(C(=O)O)cc3)CC2)cc1	-2	-7	?	13%[46.1 µM]
C(=C\c1nc(-c2ccccc2)no1)/c1ccccc1	30*	48*	?	?
COc1ccccc1NC(=O)CCn1nc(-c2ccccc2)c2ccccc2c1=O	·	·	?	-1%[46.1 µM]
C#CCCCON=C1C[C@@H](O)[C@@H](O)[C@@H]2[C@H]3C(=O)N(C(C)(C)C)C(=O)[C@@H]3CC[C@H]12	·	·	12%[14.2 µM]	·
CN(C)CCCN(C(=O)c1ccc([N+](=O)[O-])s1)c1nc2cc3c(cc2s1)OCCO3	12*	20	·	·
COc1cc(NC(=O)c2sc(C)nc2C)c(OC)cc1NC(=O)c1ccccc1	8	-3	-4%	·
CS(=O)(=O)N(CC(=O)NCc1ccncc1)c1ccc(F)c(Cl)c1	-2	9	-3%[46.1 µM]	2%[46.1 µM]
Cc1ccc(-c2nn3c(-c4ccccc4)nnc3c3ccccc23)cc1	·	·	?	-6%[46.1 µM]
O=C(Nc1ccc2ccccc2c1)c1ccccc1F	24*	68	·	·
COc1ccccc1Cc1nc(-c2cccnc2)no1	37*	55*	·	·
COc1ccccc1NC(=O)CN1CCN(CC(=O)Nc2ccc(F)cc2F)CC1	32*	92*	?	-17%[46.1 µM]
O=C(COc1ccc(Cl)cc1)NNC(=O)C(=O)NC1CCCCC1	-1	-16	24%	9%
O=C(Oc1ccc(-c2cnc3ccccc3n2)cc1)c1ccc(Br)o1	24	45	?	?
OCC[C@@H]1C[C@@H](O)[C@H](O)[C@]2(CCc3ccccc3CO2)O1	1	-5	·	·
SMILES	Cycloheximide cs	Shiga inhibitor	MARV entry inh	Lassa entry inh
CCOC(=O)/C=C/C(=O)OCC(=O)N1CCN(C(=O)c2ccco2)CC1	9.0*	27	?	-21%
O=C(CSc1nc(-c2ccccc2)cs1)N1CCN(C(=O)c2ccco2)CC1	18*	13	20%	3%
COc1ccc(OCc2cc(C(=O)N3CCN(CC(=O)N(C)C)CC3)no2)c(Cl)c1	23*	3	·	·
Cc1cc(F)ccc1NC(=O)Cn1cc(S(=O)(=O)NC(C)C)c(S(=O)(=O)NC(C)C)c1	·	·	·	28%[46.1 µM]
COc1ccc(/C=N/c2oc(-c3ccccc3)cc2C#N)cc1	16*	28	40%	1%
CC(=O)Nc1ccc(CC(=O)NCCC(c2ccccc2)c2ccccc2)cc1	-1	22	?	0.89µM*
COc1ccc(CCC(=O)Nc2ccc(Br)cn2)cc1	38*	78	-11%	-23%[14.3 µM]
COc1ccc(NC(=O)CCC(=O)NCCO)cc1	16*	45*	3%[46.1 µM]	3%
Cc1cnc(CNC(=O)c2ccc(OC3CCN(C(=O)C4CC4)CC3)cc2)cn1	-1	7	-1%[46.1 µM]	22%[46.1 µM]
NS(=O)(=O)c1ccc(CCNS(=O)(=O)c2cccc3nsnc23)cc1	-7	-14	0%[46.1 µM]	·
O=C(Cn1c(=O)n(Cc2ccc3c(c2)OCO3)c(=O)c2oc3ccccc3c21)Nc1ccccc1F	·	·	·	5%[46.1 µM]
Cc1nc2ccccc2c(=O)n1/N=C/c1ccc(N(C)C)cc1	26*	27	?	5%
Nc1nc(CCOc2ccc(F)cc2)cs1	33*	154*	14%[46.1 µM]	-10%
Cc1c(NC(=O)c2ccc(-c3ccccc3)cc2)cccc1C(=O)O	35*	66*	·	·
Cc1ccc(-c2nn(-c3ccccc3)cc2CO)cc1	42*	144*	13%	?
O=C(CSc1nncc2ccccc12)Nc1ccc(C(=O)O)cc1	21*	6	·	·
COc1ccc(-c2oc3ncn(CCN4CCOCC4)c(=N)c3c2-c2ccc(OC)cc2)cc1	-2	-11	16µM*	?
COc1ccccc1Nc1ccc(Nc2ccccc2OC)nn1	29*	175*	-10%	-20%
C=CCC(CC=C)(CNC(=O)C(=O)Nc1ccc(Br)cc1)c1ccc(OC)c(OC)c1	·	·	-24%[46.1 µM]	-4%[46.1 µM]
COc1ccc(/C=C2\Oc3cc(OCC(=O)N4CCC(C(=O)O)CC4)ccc3C2=O)c(OC)c1OC	9	15	·	·
Oc1ccccc1N1CCN(C(=S)Nc2ccc(SC(F)F)cc2)CC1	-3	31	?	5µM*
Cc1nn(Cc2ccccc2)c(Cl)c1C(=O)NCCc1ccc(Cl)cc1	14*	18	-8%	?
O=C(Nc1nnc(CCN2CCCCC2)s1)c1ccc(Br)cc1	7	11	12%[46.1 µM]	0%
O=[N+]([O-])c1cc(S(=O)(=O)N2CCCC2)ccc1O	-4	-6	?	7%
O=C(Nc1ccc(Cl)cn1)c1ccc2nccnc2c1	32*	132*	?	-15%[46.1 µM]
SMILES	Cycloheximide cs	Shiga inhibitor	MARV entry inh	Lassa entry inh
C=CC[C@@H]1C=C[C@@H](O/N=C\C[C@@H]2C=C[C@H](OC(C)=O)[C@H](COC(C)=O)O2)[C@@H](CO)O1	·	·	4%[14.2 µM]	·
COc1ccc(CC(=O)NNc2ncnc3c2cnn3-c2ccc(C)cc2)cc1	-1	-4	5%	-20%
O=C(Nc1ccc(S(=O)(=O)Nc2ccccc2)cc1)N1CCCC1	·	·	·	-4%[46.1 µM]
Nc1nnc(SCCOc2cccc(Br)c2)s1	11	46	23%	-28%
Cc1ccc(C(C)C)c(OCC(=O)N2CCN(c3ncccn3)CC2)c1	·	·	?	5%
CCCC(=O)Nc1cc2c3c(c1)C(C)C(=O)N3CCC2 (centres undefined)	-3	-11	·	·
FC(F)(F)c1cnc2c(c1)Nc1ccccc1S2	13*	44	18%	23%
COCCNc1oc(-c2ccc(OC)cc2)nc1C#N	·	·	4%[46.1 µM]	?
Nc1nc2ccccc2n1CCOc1ccc(F)cc1	-1	-8	·	·
COCCCNC(=S)NNC(=S)Nc1ccccc1	27*	40*	?	16%
C/C(=N/NC(=O)c1cc(-c2ccc(Br)s2)[nH]n1)c1ccco1	16	7	-11%[46.1 µM]	?
COc1cc(/C=N/NC(=S)N/N=C/c2cc(OC)c(OC)c(OC)c2)cc(OC)c1OC	38*	87*	-19%	16%
